# Data from the OligoGym collection.
# Target: ERICH1
# Assay: pooled miR-30 sensor sort-seq; sequence = guide strand
# Settings: shRNA
# Note: reference of the scale not given here.
row,Sequence,sensor-assay potency score (higher = more potent)
1,TTAACTTAACAGAATGTCCATT,-0.597
2,TTTATTTTTGCTTATTGTGGTG,-0.386
3,AATTGTATCATCTTCCTCGCTG,0.524
4,TTTCATTGGTAATTGTATCATC,-0.447
5,TTCATTGCTGCTGTCCTCGGGC,0.0342
6,TTATGCTTCCTAATTCTTCTTC,0.311
7,TCTCTCAGTATCTTGCAGGAGC,-0.55
8,TTTTTTGTTAAAGAGGAGCTGT,0.195

# Target: ERMAP
# Assay: as above
# Settings: shRNA
row,Sequence,sensor-assay potency score (higher = more potent)
1,TTTGCTCTTCTTTGCTTCCAGA,-0.875
2,TTTCTTGACAGCTTTATGGAGT,0.273
3,TAGTAAAGAAGAGTTCACCTTG,0.291
4,TTCAACTTCAGTTCACTCCGGA,0.912
5,TTTTGCTCTTCTTTGCTTCCAG,0.153
6,TTGTAGAAAGAGATGACTCCTG,0.279
7,TATTGCAGTACAATGGTCTTGT,0.896
8,TAGTTCTGAACAAATGACTAGA,-0.0154
9,TCAGACATCGGTAAGACCCTTG,0.421
10,TCTCTCACTAGCACCGTCCTCC,0.0369
11,TTACACATCTTTGGTCCTCAGA,-0.674
12,TTTACTCAGATTTCCAACTTGG,0.208

# Target: ESPNL
# Assay: as above
# Settings: shRNA
row,Sequence,sensor-assay potency score (higher = more potent)
1,TGCACCAAGAACTTGACGCAGT,-1.02
2,TTCAGCAGCAGGGACAGGCTGC,-0.751
3,TTACATCTTCTTGAGTGTCCGT,0.428
4,TACATCTTCTTGAGTGTCCGTC,0.148
5,TTTATTTAGCAAACACATGTTC,-0.167
6,TTTTACATCTTCTTGAGTGTCC,0.799
7,TTATTTAGCAAACACATGTTCA,-0.54
8,TCGGTGAATGTGACCAGCCAGA,-1.22
9,TAGCAAACACATGTTCAGCTTC,0.322
10,TGAGTCTGTGAGTACCTCCAGG,-0.966
11,TCCTCTTCTTCCATCCTCCAGG,-1.74
12,TGCCACAACAGAACAGTCCCGC,0.291

# Target: ESR2
# Assay: as above
# Settings: shRNA
row,Sequence,sensor-assay potency score (higher = more potent)
1,TACCCACATCTCTCTCTCCGGG,-0.444
2,TTGTCGGCCAACTTGGTCAGGG,-0.443
3,TTCCTTTTCAGTGTCTCTCTGT,0.263
4,TCCAAGTTAGTGACATTGCTGG,0.101
5,TTATGTCCTTGAATGCTTCTTT,0.411
6,TAATTCATCACAGCAGGGCTAT,-0.611
7,TTTTCTGCCCTCGCATGCCTGA,-0.946
8,TAATCGCTGCAGACAGCGCAGA,-1.17
